# Legend:
# Settings in all cases: concentration: 1 μM, replicates: in singlicate; n = 1
# NDR1 = system: T1, NDR1
# T1 construct: gene STK38
# NDR2 = system: NDR2
# NEK10 = system: NEK10
# NEK11 = system: NEK11
# NEK1 = system: NEK1
# NEK2 = system: NEK2
# NEK3 = system: NEK3
# NEK4 = system: NEK4
# NEK5 = system: NEK5
# NEK6 = system: NEK6
# NEK7 = system: NEK7
# NEK9 = system: NEK9
# NIK = system: T2, NIK
# T2 construct: gene MAP3K14
# NIM1 = system: T3, NIM1
# T3 construct: gene MGC42105
# NLK = system: NLK
# OSR1 = system: T4, OSR1
# T4 construct: gene OXSR1
# PAK1 = system: PAK1
# PAK2 = system: PAK2
# PAK3 = system: PAK3
# PAK4 = system: PAK4
# 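Further: KINOMEscan kinase panel screen.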
Structure (SMILES),%Inh (NDR1) [%],%Inh (NDR2) [%],%Inh (NEK10) [%],%Inh (NEK11) [%],%Inh (NEK1) [%],%Inh (NEK2) [%],%Inh (NEK3) [%],%Inh (NEK4) [%],%Inh (NEK5) [%],%Inh (NEK6) [%],%Inh (NEK7) [%],%Inh (NEK9) [%],%Inh (NIK) [%],%Inh (NIM1) [%],%Inh (NLK) [%],%Inh (OSR1) [%],%Inh (PAK1) [%],%Inh (PAK2) [%],%Inh (PAK3) [%],%Inh (PAK4) [%]
Cc1cc(-c2ccc3c(c2)CC[C@@H](N[C@@H](C)c2ccccc2)C3)cnc1N.Cl [GW412617],0,0,63,20,0,3,0,16,0,14,9,0,77,22,0,8,0,16,0,36
Cc1cccc(-c2nc(-c3ccc(S(C)(=O)=O)cc3)sc2-c2ccnc(NCCc3ccccc3)c2)c1,1,0,14,0,0,0,30,0,2,0,0,0,0,0,11,0,18,20,0,1
Cn1ccc2ncnc(Oc3cccc(C(=O)Nc4ccccc4)c3)c21,14,0,0,0,0,0,0,0,0,17,0,0,0,0,4,0,0,0,9,21
Cc1nnc(-c2ccc3occ(-c4ccc(S(C)=O)cc4)c3c2)[nH]1 (stereo not drawn),1,0,0,0,0,11,11,0,1,8,22,25,0,0,17,6,28,36,17,8
Cl.c1ccc(-c2n[nH]cc2-c2ccnc(-c3ccc(CN4CCOCC4)cc3)c2)nc1 [GW776245],14,31,0,0,0,21,14,0,6,22,0,0,0,0,0,0,6,14,10,16
Clc1cc(Cl)cc(Nc2ccnc(Nc3cc(Cl)cc(Cl)c3)n2)c1 [GSK175726],21,11,4,8,1,4,16,0,23,0,0,7,0,0,17,0,12,0,0,6
Cn1ccc2ncnc(Oc3ccc(NC(=O)Nc4ccccc4)cc3)c21,9,0,18,0,0,3,12,0,0,0,0,0,6,0,11,0,10,17,40,10
Cc1cccc(-c2nc(Nc3cccc(C(N)=O)c3)c3ccccc3n2)n1 [GW876019],9,0,12,0,6,0,28,0,12,0,0,15,0,0,0,0,16,21,49,17
O=S(=O)(c1ccc(-c2ccnc3[nH]ccc23)cc1)N1CCCC1 [GSK846226],33,38,15,0,12,16,16,0,31,0,20,28,12,0,14,4,0,0,12,0
